PfHsp90 set2: growth inhibition of PfHsp90-expressing yeast, primary screen, antimalarial PfHsp90 inhibitor project, S. cerevisiae, BacTiter-Glo luminescence, single point, set 2 | BacTiter-Glo ATP, 48 h; yeast lacking PDR1 and PDR3 efflux regulators | inhibition, % at 9.4 µM | 0.32% of 310,000 active | AID 504621, 2011;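 active means every replicate shows inhibition above about 80%, whatever the replicate mean, limit read from the data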
SKKanGAS inh: S. pyogenes SKKanGAS growth inhibitors in kanamycin, primary screen, streptokinase expression inhibitor project, SKKanGAS strain, BacTiter-Glo luminescence | 1.3% of 300,000 active | 6 h | inhibition, % at 7.5 µM;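 active means mean replicate score, as percent of positive control median, at least 50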;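 further: strain carries kanamycin resistance gene driven by streptokinase promoter and grows in 40 µg/ml kanamycin; loss of luminescence reflects streptokinase promoter inhibition or plain growth inhibition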
tim23-1 inh: growth inhibitors of tim23-1 mutant yeast, primary screen, luminescence, uHTS; AID 463212, 2010; inhibition, % at 20 µM; S. cerevisiae tim23-1 growth, BacTiter-Glo luminescence, 24 h; 1.3% of 330,000 active;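 active means growth inhibition of the mutant yeast at or above 50%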;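 further: temperature-sensitive mutant grown at 25 °C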
NLRP3 yeast inh: NALP3 inflammasome inhibitors in reconstituted yeast, primary screen, luminescence, uHTS; Yeast reconstituted NLRP3/ASC/caspase-1, beta-gal luminescence, 24 h; inhibition, % at 10 µM; 0.39% of 330,000 active; AID 2825, 2010;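 active means inhibition of 50% or more; inactive means inhibition below 50%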
tim10-1 inh: growth inhibitors of tim10-1 mutant yeast, primary screen, luminescence, uHTS; S. cerevisiae tim10-1 ts strain growth, BacTiter-Glo, 24 h; inhibition, % at 20 µM; 2.2% of 330,000 active;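 active means inhibition of at least 40%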;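 further: mutant grown at 25 °C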
TIM10 inh: growth inhibitors of isogenic TIM10 control yeast, primary screen, counter-screen for tim10-1 yeast inhibitor project, luminescence, uHTS. S. cerevisiae TIM10 strain growth, BacTiter-Glo luminescence, 24 h. inhibition, % at 10 µM. 1.4% of 330,000 active;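 active means inhibition of 40% or more at the single tested concentration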;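 further: wild-type TIM10 isogenic control strain grown at permissive 25 °C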
tim10-1 conf: growth inhibitors of tim10-1 mutant yeast, confirmation, single concentration, luminescence, S. cerevisiae. S. cerevisiae tim10-1 ts strain growth, BacTiter-Glo, 24 h. inhibition, % at 20 µM. 56% of 7,400 active. shares compounds with tim10-1 inh;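 active means inhibition of yeast growth at or above a set limit in either of two repeat tests at 20 µM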;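 further: tim10-1 mutant grown at permissive 25 °C to find synthetic lethal compounds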
Large screens that a line does not name were inactive (follow-up assays come after a bar, where shown); ! = a repeat was not active. Hits are enriched below; roughly 4.5% of the tested compounds scored in any of these assays.

O=C(Nc1cc(Sc2ccccn2)cc([N+](=O)[O-])c1)c1cccc(F)c1	tim10-1 inh 43.9 | tim10-1 conf 53.5
CN(C)CCCN1c2ccccc2CCc2ccc(Cl)cc21	tim10-1 inh 52.8 | tim10-1 conf 31.9
O=C1C2C(c3ccccc3)CC=CC2[C@H](c2ccc3ccccc3c2)N1Cc1ccccc1 (some centres undefined)	tim10-1 inh 46 | tim10-1 conf 38
COc1ccc(C)cc1NC(=O)C(c1ccccc1)N1CCN(CC(=O)NC2CC2)CC1 (centres undefined)	none (no result: PfHsp90 set2, SKKanGAS inh)
CC(=O)c1ccc(N2Cc3ccccc3C2=NC(=O)c2cccs2)cc1	none
Brc1ccc(N=NNc2ccccc2)cc1	none
CCOC(=O)C1=C(c2ccccc2)O/C(=C(/C#N)C(F)(F)F)S1	tim10-1 inh 47 (no result: PfHsp90 set2) | tim10-1 conf 39
Cc1cc(C)nc(Nc2nc3ccccc3o2)n1	none
Cc1ccc(SCCNC(=S)Nc2ccc(C)cc2C)cc1	tim10-1 inh 44 | tim10-1 conf inactive
O=C(Nc1cc(Cl)ccc1N1CCOCC1)c1ccc(Br)o1	none
COc1ccc(-c2c[n+]3c4n2CCCCC4=C(c2ccccc2)C3)cc1	tim10-1 inh 45 (no result: PfHsp90 set2) | tim10-1 conf inactive
O=C(Nc1cccc(C(=O)Nc2cccc(Br)c2)c1)c1ccccc1	none
Cc1ccc(C(=O)N/N=C(/CC(=O)c2cccs2)C(F)(F)F)cc1	tim10-1 inh 47 | tim10-1 conf 29
Oc1ccc(CNc2ccccc2)c2cccnc12	none
CCN(CC(=O)Nc1c(F)cccc1F)C(=O)c1nn(C)c(=O)c2ccccc12	none (no result: SKKanGAS inh)
O=C(NCC1CCCO1)c1cc2ccccc2[nH]1 (centres undefined)	none
O=C(Nc1ccc(N2CCN(C(=O)c3cccs3)CC2)cc1)c1cccc(F)c1	tim10-1 inh 48 | tim10-1 conf 33
CCOc1cccc(/C=N/NC(=S)Nc2cc(S(=O)(=O)N3CCOCC3)ccc2N2CCOCC2)c1O	tim10-1 inh 43.9 | tim10-1 conf inactive
COc1ccc(/C(C)=N/OCC(=O)Nc2nc3ccccc3s2)cc1	tim10-1 inh 42 | tim10-1 conf 29
Nc1nc(-c2ccc3ccccc3c2)cs1	tim10-1 inh 43 | tim10-1 conf inactive
CC(C)OP(=O)(OC(C)C)C(Nc1ccccn1)c1ccc(F)cc1 (centres undefined)	tim10-1 inh 45.6 | tim10-1 conf inactive
COc1ccc(NC(=O)c2cccc3ccccc23)cc1	none
O=C(Nc1nc(-c2ccccn2)cs1)c1ccc([N+](=O)[O-])o1	none
COCCNC(=S)Nc1cc2oc3ccccc3c2cc1OC	none
Cc1ccc(F)c([C@H]2[C@@H]3C=CCC[C@@]3(C)C(=O)N2Cc2ccccc2)c1	tim10-1 inh 45 (no result: PfHsp90 set2) | tim10-1 conf 42
CCOc1cc(-c2c(C#N)c(N)nc3c2CCCC3C)ccc1O (centres undefined)	tim10-1 inh 46 | tim10-1 conf 35
CCc1sc(C(=O)N2CCN(C(=O)c3ccccc3)CC2)cc1C	none (no result: SKKanGAS inh)
COc1ccc(NC(=O)N(CCC(C)C)C(C)c2ccccn2)c(OC)c1 (centres undefined)	tim10-1 inh 41.2 | tim10-1 conf inactive
O=C(Nc1ccc(N2CCN(C(=O)c3ccco3)CC2)cc1)c1ccc2c(c1)OCO2	none
Fc1ccc(Cn2nnnc2C(c2ccc(Cl)cc2)N2CCSCC2)cc1 (centres undefined)	tim10-1 inh 42 | tim10-1 conf inactive
CC1(NC(=O)Cc2ccc(Cl)c(Cl)c2)CCS(=O)(=O)C1 (centres undefined)	none (no result: SKKanGAS inh)
COc1ccc(CC(=O)OCC(=O)Nc2ncc(Cl)c(C)c2Cl)cc1	tim10-1 inh 43.1 (no result: PfHsp90 set2, SKKanGAS inh) | tim10-1 conf 30.4
CCOc1ccc(CC(=O)Nc2sc(Cc3ccccc3)cc2C(N)=O)cc1OCC	none
Cn1nc(-c2ccc(Cl)cc2)c2cc(C(=O)N3CCN(C(=O)c4ccco4)CC3)sc21	tim10-1 inh 41.2 | tim10-1 conf inactive
COc1ccc(NC(=O)C2CCCCN2S(=O)(=O)c2ccc(F)cc2)c(OC)c1 (centres undefined)	tim10-1 inh 43.8 | tim10-1 conf inactive
Cn1nc(-c2ccc(Cl)cc2)c2cc(C(=O)NCCN3CCOCC3)sc21	tim10-1 inh 46.3 | tim10-1 conf inactive
CC(C)(O)C#Cc1ccc(C(=O)N2CCN(c3ccc([N+](=O)[O-])cc3)CC2)cc1	tim10-1 inh 46 | tim10-1 conf 38
O=C(NC1CCCCCC1)c1ccc[nH]c1=S	tim10-1 inh 44 | tim10-1 conf inactive
COc1ccc(Cn2ccnc2SCC(=O)NC2CCCC2)cc1	none
O=C(Nc1cccnc1)OC1CCCC1	none (no result: PfHsp90 set2)
CCn1cc2nc(SCC(=O)Nc3ccc(F)cc3F)n(Cc3ccccc3)c(=O)c2n1	none
c1ccc(CN2CCN(C(c3ccccc3)c3ccccc3)CC2)cc1	none
O=C1c2ccccc2C(=O)N1CC1CCCO1 (centres undefined)	none
CCNC(=S)N/N=C(\C)c1cc2ccccc2o1	none
CCOc1ccccc1NC(=O)C(OC(=O)c1ccc(O)cc1)c1ccccc1 (centres undefined)	tim10-1 inh 42 | tim10-1 conf 38
COc1ccc(C(CNC(=O)c2oc3ccc(Cl)cc3c2C)N2CCCCC2)cc1 (centres undefined)	tim10-1 inh 46.8 | tim10-1 conf inactive
Oc1ccc(Oc2ncc(Cl)cc2Cl)cc1	tim10-1 inh 40 | tim10-1 conf 34
CC1CCN(C(c2ccc(N(C)C)cc2)c2nnnn2Cc2ccc(F)cc2)CC1 (centres undefined)	none
COc1ccc(S(=O)(=O)N2CCN(c3ccccc3OC)CC2)cc1	tim10-1 inh 43 | tim10-1 conf 34
CC(=O)N1Cc2ccccc2CC1C(=O)NCc1ccccc1F (centres undefined)	none
O=C(COC(=O)c1cccc(S(=O)(=O)N2CCCC2)c1)Nc1ccccc1C(F)(F)F	none (no result: PfHsp90 set2, SKKanGAS inh)
CC(C(=O)N1CCN(c2ccc(Cl)cc2)CC1)c1ncc(C(F)(F)F)cc1Cl (centres undefined)	tim10-1 inh 43 | tim10-1 conf inactive
Cc1cccc(NCC(=O)N/N=C\c2c[nH]c3ccccc23)c1	none
CCOC(=O)c1c(CSc2ccc(C)cc2)n(C)c2cc(Br)c(O)c(CN(C)C)c12	tim10-1 inh 41 | tim10-1 conf 44

Compound activity deposited in PubChem BioAssay by several laboratories.
